Test results taken from PubChem BioAssay AID2685 (National Center for Advancing Translational Sciences (NCATS), 2010).
The whole screen tested about 320,000 compounds, of which about 2,100 (0.66%) were called active. About 53% were inconclusive and are not listed. Calls come from the whole dose curve; as a rule, active = well fitted inhibition curve with a large enough effect in the signal ratio, with a control signal flat (not every such curve was filed as active); inconclusive = small, poorly fitted or top-dose-only effect, or effect the other way, or a change in a side signal; inactive = flat fitted curve, though single readings scatter; the % refers to the signal ratio. The full list was thinned out, with actives kept by preference.

experiment: qHTS Assay for Lipid Storage Modulators in Drosophila S3 Cells; conditions: BODIPY lipid droplet fluorescence, 18-24 h, cells fed with added oleic acid; cell number change: measured here: cell count max response; series mostly up to 46.1 µM; lipid storage change, negative = inhibition: at the top concentration;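 for cell number change: cells counted by Cell Tracker Red CMTPX staining in the red channel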; for lipid storage change, negative = inhibition: % is set by controls: 0 for no effect and ±100 for the full control effect
Procedure, shortened: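 Drosophila S3 cells got compounds at several concentrations plus oleic acid (400 uM solution). Laser-scanning cytometry with 488 nm excitation read lipid droplets at 500-530 nm and cells at 575-640 nm. Percent activity was relative to 20 uM Triacsin C.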
Potency is the fitted concentration of half-maximal effect.

Compound	lipid storage change, negative = inhibition	cell number change	outcome	Potency
Cc1cccc(NC(=O)NC(C)C(c2ccccc2)N2CCN(C)CC2)c1 (stereo not given)	4.89% (inactive)	-13.4%	–	–
O=C(CCN1C(=O)/C(=C/c2ccccc2F)SC1=S)NC1C=CS(=O)(=O)C1 (stereo not given)	–	–	inactive	–
CC(C)Sc1nc2c(c(=O)[nH]c(=O)n2C)n1Cc1ccccc1	-2.37% (inactive)	–	–	–
CCOC(=O)N1CCN(C(=O)c2ccc(Cn3c(=S)[nH]c4cc(OCC)c(OCC)cc4c3=O)cc2)CC1	7.39% (inactive)	–	–	–
Cc1cc(=O)[nH]c(SCC2(O)C3CC4CC(C3)CC2C4)n1 (stereo not given)	–	-7.4%	–	29.1 µM (active)
Cc1[nH]n(C)c(=O)c1[N+](=O)[O-]	17.8% (inactive)	4.99%	–	–
CN(c1ccccc1)S(=O)(=O)c1ccc(C(=O)N2CCCC2)cc1	15.8% (inactive)	-4.2%	–	–
COc1ccc(CN2CCCCC2C)cc1C (stereo not given)	-3.51% (inactive)	16%	–	–
CC(=O)NS(=O)(=O)c1ccccc1	–	-6.94%	inactive	–
c1ccc2c(c1)nnn2CNc1nccs1	11.7% (inactive)	-2.46%	–	–
CCOC(=O)C1=C(COc2ccccc2)NC(=O)NC1c1cccc([N+](=O)[O-])c1 (stereo not given)	–	3.89%	–	9.2 µM (active)
Cc1ccc(NC(=O)CS(=O)CC(=O)NCCCc2ccccc2)cc1Cl (stereo not given)	-6.88% (inactive)	–	–	–
COc1ccc(C(=O)N2CCc3cc(OC)c(OC)cc3C2)cc1OC	2.92% (inactive)	-23.8%	–	–
CC1=NN(Cc2cc(C(C)(C)C)c(O)c(C(C)(C)C)c2)C(=O)C1	–	-27.5%	–	16.4 µM (active)
COc1ccccc1N(CC(=O)Nc1ccccc1C(=O)N1CCCC1)S(C)(=O)=O	–	1.61%	–	18.4 µM (active)
Fc1ccc(C2c3[nH]c4ccccc4c3CCN2Cc2cccn2-c2ncccn2)cc1 (stereo not given)	-15.7% (inactive)	1.18%	–	–
CC(C)Oc1ccccc1C(=O)NC(CO)C(=O)O (stereo not given)	7.17% (inactive)	-13.9%	–	–
CCCn1c(=N)n(CC(=O)OCC)c2ccccc21	10.3% (inactive)	13.2%	–	–
c1ccc2cc(OCc3nc4ccccc4[nH]3)ccc2c1	-7.47% (inactive)	-24.1%	–	–
COc1cccc(NC(=O)C(=O)NCCC2CCCCN2S(=O)(=O)c2ccccc2)c1 (stereo not given)	–	-3.85%	–	9.2 µM (active)
Cc1nn(CC(=O)OCC(=O)Nc2c(C(C)C)cccc2C(C)C)c(C)c1[N+](=O)[O-]	-9.28% (inactive)	13.1%	–	–
N#C/C(=C\c1ccc(OCc2ccccc2)cc1)C(=O)Nc1ccc(C(=O)O)cc1	–	12.2%	–	20.6 µM (active)

Compound	lipid storage change, negative = inhibition	cell number change	outcome	Potency
CCCCCC(=O)Nc1cc(S(=O)(=O)N2CCCCC2)ccc1N1CCOCC1	-20.9% (inactive)	-1.56%	–	–
COCCn1c(Cc2ccccc2)nnc1SCC(=O)N1CCCC1=O	10.9% (inactive)	2.89%	–	–
CCOC(=O)c1ccc(NC(=O)c2nc[nH]c2C(=O)N2CCc3ccccc3C2)cc1	13.6% (inactive)	9.14%	–	–
CC(=O)NC(=S)Nc1ccc(NC(=S)NC(=O)/C=C/c2ccco2)cc1	8.43% (inactive)	15.8%	–	–
CCOC(=O)C1=C(COC(=O)/C=C/c2cccc(OC)c2OC)NC(=O)NC1C (stereo not given)	–	–	inactive	–
CCCn1c(SCC(=O)NC2CC2)nnc1-c1cccs1	-14.1% (inactive)	9.09%	–	–
C=CCNC(=S)/N=c1/ccccn1C	-4.8% (inactive)	-1.1%	–	–
CCOC(=O)CN1NC2(CCCCCCC2)NC1=S	17% (inactive)	26.5%	–	–
Cc1ccc(OCC(=O)NCCCNC(=O)c2ccncc2)cc1	–	0.901%	inactive	–
O=[N+]([O-])c1ccccc1S(=O)(=O)N1CCCCC1	–	–	–	3.66 µM (active)
O=C(Nc1nc(-c2cccs2)cs1)c1ccc([N+](=O)[O-])o1	–	-9.47%	–	2.06 µM (active)
Cc1ccc(NC(=O)Nc2cccc([N+](=O)[O-])c2)cc1F	–	-9.68%	–	9.2 µM (active)
Cc1cc(C(=O)N/N=C/c2ccc(-c3cccc(Cl)c3Cl)o2)n[nH]1	2.75% (inactive)	-7.33%	–	–
CC1=CN2C(=N)/C(=C/c3ccc(C)o3)C(=O)N=C2S1	-1.21% (inactive)	-10.7%	–	–
O=C(COc1ccc2c(c1)CCC2)N1CCN(c2cccc(C(F)(F)F)c2)CC1	–	20.7%	inactive	–
COc1ccc(OC)c(CN2CCN(CCCc3ccccc3)C(CCO)C2)c1 (stereo not given)	0.843% (inactive)	25.4%	–	–
COc1ccc(-n2c(=O)c3ccccc3n(CC(=O)NC3CCCCC3)c2=O)c(OC)c1	21.5% (inactive)	–	–	–
Cc1cc2c3c(ccc(C)c3n1)N=CN2c1ccccc1	–	–	inactive	–
O=C(N/N=C/c1sc(N2CCOCC2)nc1-c1ccccc1)c1cccc(S(=O)(=O)N2CCCC2)c1	27.6% (inactive)	111%	–	–
COc1ccc(CCNCc2c(OC)ccc3ccccc23)cc1OC	-2.82% (inactive)	20.1%	–	–
CCCCOC(=O)c1ccc(Nc2ncnc3nc[nH]c23)cc1	23.4% (inactive)	2.99%	–	–
Cc1ccc([N+](=O)[O-])cc1NC(=O)CCCOc1ccccc1	4.91% (inactive)	2.03%	–	–

Compound	lipid storage change, negative = inhibition	cell number change	outcome	Potency
Cc1cc(OC(C)C(=O)NNC(=O)Nc2ccc(F)cc2F)cc(C)c1Cl (stereo not given)	-7.22% (inactive)	12.3%	–	–
CCN1CCN(Cc2c(C(=O)N/N=C(\C)c3ccc(Cl)c(Cl)c3)nnn2-c2nonc2N)CC1	-18.5% (inactive)	-0.855%	–	–
O=C(c1cc(C2CC2)nn1-c1ccccc1)N1CCN(S(=O)(=O)c2cccc(F)c2)CC1	17.5% (inactive)	16.5%	–	–
COc1cccc(-c2cc(C(=O)Nc3cccnc3)c3ccccc3n2)c1	–	–	–	8.2 µM (active)
O=C(OCc1ccc(Cl)cc1)c1cnccn1	–	23.8%	–	7.31 µM (active)
CC1=CC(=Nc2c(C)n(C)n(-c3ccccc3)c2=O)C=CC1=O	-9.72% (inactive)	4.9%	–	–
Cc1noc(C)c1CCC(=O)NC1CCCN(Cc2ccc(CC(C)C)cc2)C1 (stereo not given)	–	–	inactive	–
Cc1cccc(-n2ncc3c2CCCC3NC(=O)CN2CCCC2=O)c1C (stereo not given)	6.5% (inactive)	-2.49%	–	–
COC(=O)C1=C(C)N(C)C(=O)NC1c1ccccc1 (stereo not given)	–	-9.2%	–	29.1 µM (active)
CN(c1ccccc1)S(=O)(=O)c1cccc(NC(=O)CN2CCc3ccccc3C2)c1	–	–	inactive	–
C/C=N/NC(=O)c1cc(Br)ccc1O	9.52% (inactive)	5.04%	–	–
Clc1cccc(Cl)c1NC1=NCCC1	-9.95% (inactive)	6.79%	–	–
CCn1c(=O)cc(OCC(=O)Nc2ccccc2N2CCN(C)CC2)c2ccccc21	-3.92% (inactive)	6.65%	–	–
C/C(=N/NC(=O)c1ccc2nc[nH]c2c1)c1cccs1	–	9.11%	inactive	–
CN(C(=O)c1ccc(=O)[nH]c1)C1(C(=O)NC2CCCCC2)CCCCC1	-8.5% (inactive)	-13.5%	–	–
Cc1cccc(NCc2ccc(Br)cc2)n1	6.89% (inactive)	-13.5%	–	–
CC(C(=O)NC1=NCCS1)N1C(=O)c2ccccc2C1=O (stereo not given)	4.57% (inactive)	-6.04%	–	–
O=C(CN1CCN(S(=O)(=O)c2ccccc2)CC1)NC1CC1	-13% (inactive)	-0.697%	–	–
O=C(COC(=O)c1ccccn1)Nc1ccccc1Cl	-3.35% (inactive)	-8.3%	–	–
Cc1cc(NC(=O)CSCC(=O)Nc2nc3ccc(F)cc3s2)no1	–	9.73%	–	11.6 µM (active)
Cc1ccc(S(=O)(=O)Nc2ccc3nc(N)sc3c2)cc1	16.5% (inactive)	-27.3%	–	–
CCOC(=O)[C@H]1[C@H]2COc3ccc(Cl)cc3[C@@H]2N2C(=O)c3cc(C)ccc3NC(=O)[C@@]12C	–	–	–	1.64 µM (active)

Compound	lipid storage change, negative = inhibition	cell number change	outcome	Potency
O=C(COC(=O)Cc1n[nH]c(=O)c2ccccc12)Nc1ccc(Cl)cc1F	4.92% (inactive)	-2.17%	–	–
O=C(COC(=O)c1cc(S(=O)(=O)N2CCOCC2)ccc1O)NCC1CCCO1 (stereo not given)	–	-22.6%	inactive	–
O=C1Nc2ncccc2OC1CCCl (stereo not given)	10.4% (inactive)	11.9%	–	–
CCc1ccc(-c2cc(C)no2)cc1S(=O)(=O)NCCc1ccccc1	–	13.1%	inactive	–
O=[N+]([O-])c1ccc(-c2ccc(/C=N/Nc3nc(N4CCCCC4)nc(N4CCCCC4)n3)o2)cc1	–	17%	–	5.17 µM (active)
CC(=O)Nc1ccc2oc(-c3ccccc3)nc2c1	10.5% (inactive)	17.7%	–	–
O=C(NNC(=O)c1ccccc1F)c1ccc(Cl)c(S(=O)(=O)N2CCOCC2)c1	0.713% (inactive)	4.79%	–	–
CCOC(=O)c1c(O)c(O)c(C(=O)OCC)n1-c1ccccc1	-6.73% (inactive)	6.34%	–	–
CCCCn1nc(NS(=O)(=O)c2cccc3nonc23)c2cc3cccc(C)c3nc21	-12.1% (inactive)	–	–	–
COc1cccc(C(=O)Nc2nnc(S(=O)(=O)N3CCCC3)s2)c1	–	-14.5%	–	4.11 µM (active)
Cc1ccc(NC(=O)CN2CCN(Cc3ccccc3)CC2)cc1	5.7% (inactive)	–	–	–
O=C(CNC(=O)c1ccccc1)OCc1cccc(Br)c1	-23.1% (inactive)	-18.3%	–	–
COc1ccc(/C=C/C(=O)NCCc2nc3ccccc3[nH]2)cc1	-0.312% (inactive)	-8.48%	–	–
COc1ccc(CNC(=O)Cc2cccs2)cc1OC	5.76% (inactive)	15.3%	–	–
O=[N+]([O-])c1ccc(N2CCOCC2)cc1NCCCO	6.02% (inactive)	7.85%	–	–
COc1cnc(-c2ccccc2)nc1Oc1cccc(C)c1C	0.382% (inactive)	7.32%	–	–
O=C(CS(=O)(=O)c1c[nH]c2ccccc12)Nc1ccc(F)cc1	-0.0934% (inactive)	1.05%	–	–
Oc1ccc(N=Nc2ccc3ccccc3c2)cc1	–	-16.8%	inactive	–
CCOC(=O)N=S(N)(=O)c1ccc(Cl)cc1 (stereo not given)	-21% (inactive)	-0.647%	–	–
CSC1=NCCN1S(=O)(=O)c1ccc2ccccc2c1	3.31% (inactive)	1.31%	–	–
COc1ccc2oc(CS(=O)c3ccccc3)c(C(=O)O)c2c1 (stereo not given)	–	13.2%	inactive	–
